Results taken from the supplement of paper PMC3724861.
This is one part of a sample in which hits are shown more often than they occur. The true hit rate is not given.

test system: T1, Caupolican (Caup) homeodomain DNA-binding domain; assay: PBM E-score (8-mer, recovered from the published 9-mer minima) (E-score (dimensionless, -0.5 to 0.5)); Drosophila protein; higher = stronger relative binding preference, active = 0.31 or more
T1 sequence: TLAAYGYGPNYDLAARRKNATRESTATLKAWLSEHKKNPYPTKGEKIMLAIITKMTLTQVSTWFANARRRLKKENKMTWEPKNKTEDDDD
Procedure, shortened: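 Caup's homeodomain DNA-binding domain (residues 214-303) was produced by in vitro transcription and translation and applied at 100 nM to custom-designed protein binding microarrays. Each value is an enrichment score giving relative binding preference for a short DNA word; higher means stronger. Published 9-mer scores were the minimum of their two constituent 8-mer scores, and the 8-mer values were recovered from those minima. A cutoff of 0.31 marks candidate binding sequences.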

| Sequence | PBM E-score |
| --- | --- |
| GCTTGTTA | 0.315 (active) |
| AATACAAG | 0.346 (active) |
| CCTAAAAC | -0.07 (inactive) |
| GAGATGTA | 0.329 (active) |
| ATATATGG | 0.127 (inactive) |
| AACCGGCG | -0.0557 (inactive) |
| ACCAGTTC | -0.0567 (inactive) |
| AGGTTATG | 0.044 (inactive) |
| CTCATGTA | 0.377 (active) |
| GGATGTCA | 0.311 (active) |
| CTGTTAGA | 0.105 (inactive) |
| AAAACCGG | -0.0173 (inactive) |
| CTGATTTA | 0.138 (inactive) |
| AAGCCCCA | -0.232 (inactive) |
| AAGAACAG | 0.172 (inactive) |
| TCATACAA | 0.163 (inactive) |
| CTTGTTGA | 0.26 (inactive) |
| CAATGTTC | 0.218 (inactive) |
| AAATACTT | 0.1 (inactive) |
| CAGTTAGA | -0.0838 (inactive) |
| AGGTAACT | 0.0502 (inactive) |
| CTGTACCA | 0.186 (inactive) |
| GGGTACAC | 0.14 (inactive) |

| Sequence | PBM E-score |
| --- | --- |
| ACCACGTG | 0.0775 (inactive) |
| CAGGGGAC | -0.193 (inactive) |
| ACTGAGTC | -0.0541 (inactive) |
| GTCGTTCA | 0.0698 (inactive) |
| AAGTACAT | 0.402 (active) |
| CTGTGCGA | -0.0551 (inactive) |
| AGCGTCTA | -0.0661 (inactive) |
| ATTGTTAC | 0.307 (inactive) |
| TATTGACA | 0.322 (active) |
| GTAGTACA | 0.346 (active) |
| AGACTGCG | -0.129 (inactive) |
| GCACAATA | 0.0168 (inactive) |
| ACATAACA | 0.332 (active) |
| ATACACGC | 0.275 (inactive) |
| CACATGTA | 0.42 (active) |
| CACAAACC | -0.0236 (inactive) |
| CTCGACAC | 0.105 (inactive) |
| CCATCAGA | -0.105 (inactive) |
| AACAATGG | 0.198 (inactive) |
| AGTTTTCC | -0.0223 (inactive) |
| AAGTAATA | 0.134 (inactive) |
| CAACTTGA | 0.0844 (inactive) |
| AGTAAGAC | 0.0795 (inactive) |

| Sequence | PBM E-score |
| --- | --- |
| GACAAGCA | 0.321 (active) |
| ACTAGCGC | -0.134 (inactive) |
| CTGAAACC | -0.0654 (inactive) |
| TTGTCAAA | 0.316 (active) |
| ACATGCGG | 0.195 (inactive) |
| ACGTGTGA | 0.155 (inactive) |
| CCTTGCTA | 0.0673 (inactive) |
| ACTAGAAG | 0.00911 (inactive) |
| AATCCGGC | -0.121 (inactive) |
| TCTCGAGA | 0.0237 (inactive) |
| CACCCACG | -0.151 (inactive) |
| GCCTGTAA | 0.09 (inactive) |
| AAGCATGG | 0.00906 (inactive) |
| CGCATGCC | -0.0847 (inactive) |
| ATACACAG | 0.193 (inactive) |
| GGGTACTA | 0.152 (inactive) |
| AGCATGGA | 0.0568 (inactive) |
| ACACACGT | 0.254 (inactive) |
| TGGTACAA | 0.358 (active) |
| CGATATTC | -0.0778 (inactive) |
| ATAAACAC | 0.251 (inactive) |
| TCCGAGGA | -0.0519 (inactive) |
| ACGAACAT | 0.349 (active) |

| Sequence | PBM E-score |
| --- | --- |
| ATGTAGTG | 0.27 (inactive) |
| ACGACTGC | -0.0879 (inactive) |
| AACATGTG | 0.402 (active) |
| CATATGTC | 0.277 (inactive) |
| CAAGCTGA | 0.031 (inactive) |
| ATTACTAC | 0.293 (inactive) |
| ACCTCGCC | -0.212 (inactive) |
| CATGTCCC | 0.33 (active) |
| CATGTCGC | 0.363 (active) |
| ATTAGTTC | 0.154 (inactive) |
| ATAGCTTC | -0.0833 (inactive) |
| AAGTACAG | 0.204 (inactive) |
| AACTATTC | 0.0523 (inactive) |
| TAACACGA | 0.323 (active) |
| AAAGCTCG | -0.0924 (inactive) |
| ATTGTTCG | 0.213 (inactive) |
| TAGCAAGA | 0.142 (inactive) |
| CTGTAAAG | 0.0792 (inactive) |
| ATTGTATC | 0.215 (inactive) |
| GTATCACA | 0.198 (inactive) |
| GGTACACA | 0.28 (inactive) |
| AGCACGCC | -0.187 (inactive) |
| AGCTGGTG | -0.0997 (inactive) |

| Sequence | PBM E-score |
| --- | --- |
| ATCGCACC | -0.0473 (inactive) |
| GCGCCACA | -0.129 (inactive) |
| CCCGTTAC | 0.0202 (inactive) |
| TAACATGA | 0.424 (active) |
| CACATGTG | 0.18 (inactive) |
| GACATCGA | 0.24 (inactive) |
| AGACATGG | 0.329 (active) |
| AGCATGAA | 0.102 (inactive) |
| TATTACAA | 0.341 (active) |
| TAAGTAAA | 0.0166 (inactive) |
| CAAGCTGG | -0.105 (inactive) |
| AAAGTCAC | 0.0854 (inactive) |
| AATATAGA | 0.138 (inactive) |
| AACATACT | 0.31 (active) |
| TCACATAA | 0.182 (inactive) |
| CTGAACAC | 0.235 (inactive) |
| TACATATA | 0.379 (active) |
| AACCCGCA | -0.135 (inactive) |
| CTTGGTAA | 0.0467 (inactive) |
| GTTACGGA | 0.0254 (inactive) |
| GCAGGTTA | -0.0457 (inactive) |
| ATACATAC | 0.332 (active) |
| CTATACAA | 0.249 (inactive) |
